# According to PubChem BioAssay (Tox21):
# Values without a mark were called inactive. Results filed as inconclusive are left out. Where a call stands in place of a potency, no number is given. Calls of active or inactive are those of the source. Unless noted, the call rests on the fitted dose curve; in most records, active means well fitted curve in the direction sought with a large enough effect in the repeat runs; inconclusive means weak or mixed curves; inactive means no such curve, though single readings can be large; an effect the other way counts as inactive or inconclusive.
# Legend:
# [1] = qHTS assay to identify small molecule agonists of the estrogen receptor alpha (ER-alpha) signaling pathway in the presence of an antagonist - cell viability counter screen (AID 1259386);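 further: series mostly up to about 92 µM; cells exposed to compounds for 22 h at 37 °C before the viability read; nearly all actives have a fitted effect of over 30% in size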
# Summary of the method: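 Steps: 5-day stripped-FBS culture; seed and incubate 24hr; add ICI-182,780 (10.0nM final); pin 15-point compound titration; incubate 22hr at 37C; add CellTiter-Fluor at 21hr; read fluorescence.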
# [2] = target: Progesterone receptor (Homo sapiens) (UniProt P06401); experiment: qHTS assay to identify small molecule agonists of the progesterone receptor (PR) signaling pathway (AID 1346784; calls by dose curve; further: nearly all actives have a fitted effect of over 30% in size)
# Summary of the method: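 PR-UAS-bla HEK 293T cells (beta-lactamase reporter under UAS) in 2% charcoal-stripped FBS, dosed with 23 nL compound after 6 hr, incubated 16hr at 37C. LiveBLAzer B/G FRET substrate added, fluorescence read after 2 hours.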
# [3] = qHTS assay to identify small molecule agonists of the progesterone receptor (PR) signaling pathway - cell viability counter screen (AID 1346799; calls by dose curve; further: nearly all actives have a fitted effect of over 45% in size)
# Summary of the method: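 Counter screen in the PR-UAS-bla HEK293T wells (2% charcoal-stripped FBS, 16 h compound exposure at 37 C) after the bla read. CellTiter-Glo added, 30 min at room temperature, luminescence read as cell viability.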
# [4] = qHTS assay to identify small molecule antagonists of the TGF-beta/Smad signaling pathway - cell viability counter screen (AID 1346824); further: nearly all actives have a fitted effect of over 50% in size
# Summary of the method: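 SBE-bla HEK 293T cells, incubated overnight, then compound plus 0.25 ng/mL TGF-beta1 (stock added) for 5 hr at 37 C. Viability was read in the same wells by CellTiter-Glo luminescence after 30 min at room temperature.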
# [5] = qHTS assay to identify small molecule agonists of the TGF-beta/Smad signaling pathway - cell viability counter screen (AID 1346829); further: top concentration of the series differs between compounds; nearly all actives have a fitted effect of over 45% in size
# Summary of the method: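 CellTiter-Glo luminescence readout; SBE-bla HEK 293T cells, overnight plating, compound 5 hr at 37 C/5% CO2, then bla substrate 2 hr RT, then CellTiter-Glo 30 min RT.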
# [6] = qHTS assay to identify small molecule agonists of the TGF-beta/Smad signaling pathway (AID 1346859; active means well fitted activation curve with a large enough effect in the signal ratio in the repeat runs, not every such curve was filed as active; the % refers to the signal ratio; further: series mostly up to about 77 µM)
# Summary of the method: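 SBE-bla HEK293T cells plated overnight, then compound exposure for 5 h at 37 C. Beta-lactamase reporter read with LiveBLAzer B/G FRET substrate after 2 h at room temperature, fluorescence at 405 nm excitation, 460/530 nm emission.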
# [7] = target: Thyrotropin-releasing hormone receptor (Homo sapiens) (UniProt P34981); experiment: qHTS assay to identify small molecule antagonists of the thyrotropin-releasing hormone receptor (TRHR) signaling pathway (AID 1346877; active means well fitted inhibition curve with a large enough effect in the repeat runs, not every such curve was filed as active; further: series mostly up to about 51 µM)
# Summary of the method: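 Human TRHR in HEK293 cells; inhibition of the intracellular calcium rise triggered by 1 nM TRH was followed by fluorescence over 3 min. Compounds were run at 15 concentrations, three replicates each.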
# [8] = target: Thyrotropin-releasing hormone receptor (Homo sapiens) (UniProt P34981); experiment: qHTS assay to identify small molecule agonists of the thyrotropin-releasing hormone receptor (TRHR) signaling pathway (AID 1346891; calls by dose curve; further: series mostly up to about 58 µM)
# Summary of the method: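 HEK293 cells expressing TRHR plated 18 h at 37 C/5% CO2, calcium dye-loaded 2 h at 37 C, then compound added (agonist mode); kinetic calcium fluorescence read 3 min at 1 s intervals; 15 concentrations in triplicate.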
# [9] = Caspase-3/7 induction in HepG2 cells by small molecules, qHTS assay (AID 1346978); further: nearly all actives have a fitted effect of over 15% in size; further: potency means the concentration at half of the fitted maximal effect
# Summary of the method: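 Wild-type HepG2 cells, 2,000/well, settled 5 hr at 37 C and 5% CO2, then compound-treated for 17 hr; caspase-3/7 activity read by luminescent Caspase-Glo 3/7 after 30 min at room temperature.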
# [10] = Caspase-3/7 induction in CHO-K1 cells by small molecules, qHTS cell viability counter screen (AID 1346979); further: nearly all actives have a fitted effect of over 35% in size; further: potency means the concentration at half of the fitted maximal effect
# Summary of the method: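 Wild-type CHO-K1 cells (1,500/well) treated with compound after 5 h plating; after 16 h at 37C, viability read as CellTiter-Fluor fluorescence following 1 h reagent incubation, in the same wells as the caspase read.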
# [11] = Caspase-3/7 induction in CHO-K1 cells by small molecules, qHTS assay (AID 1346980); further: nearly all actives have a fitted effect of over 15% in size
# Summary of the method: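 Wild-type CHO-K1 cells exposed to compounds for 17hr at 37 C, 5% CO2. Caspase-3/7 activity then measured by Caspase-Glo 3/7 luminescence after 30min at room temperature.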
# [12] = target: Nuclear receptor subfamily 1 group I member 2 (Homo sapiens) (UniProt O75469); experiment: Human pregnane X receptor (PXR) small molecule agonists, qHTS assay (AID 1346982); further: nearly all actives have a fitted effect of over 35% in size; further: potency means the concentration at half of the fitted maximal effect
# Summary of the method: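 After plating in 5% charcoal-stripped FBS and a 5 hr rest, PXR-Luc HepG2 cells received compounds in DMSO. Following 24 hr at 37 C, ONE-Glo was added and light output read.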
# [13] = qHTS assay to identify small molecule antagonists of the progesterone receptor (PR) signaling pathway - cell viability counter screen (AID 1346798); further: series mostly up to about 92 µM; nearly all actives have a fitted effect of over 50% in size
# Summary of the method: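 PR-UAS-bla HEK293T cells, 3,000/well in 2% charcoal-stripped FBS medium, dosed with compounds plus R5020 agonist and incubated 16 h at 37C. Viability then measured in the same wells by CellTiter-Glo luminescence after 30 min at RT.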
# [14] = Human pregnane X receptor (PXR) small molecule agonists, qHTS cell viability counter screen (AID 1346977); further: nearly all actives have a fitted effect of over 50% in size
# Summary of the method: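 PXR-Luc HepG2 cells (2,000/well, 5% charcoal-stripped FBS) preincubated 5 hr, then exposed to compounds 24 hr at 37 C. Viability read in the same wells by CellTiter-Fluor fluorescence, reagent added at 23 hr, 1 hr incubation.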
# [15] = Caspase-3/7 induction in HepG2 cells by small molecules, qHTS cell viability counter screen (AID 1346981); further: series mostly up to about 92 µM; nearly all actives have a fitted effect of over 30% in size
# Summary of the method: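 The parent HepG2 line is plated at 2,000 cells per well and rested 5 hr before compound pinning from DMSO stocks. Following a 16-hr treatment at 37 C, a fluorogenic live-cell substrate (CellTiter-Fluor) reports viability after 1 hr.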
# [16] = target: Progesterone receptor (Homo sapiens) (UniProt P06401); experiment: qHTS assay to identify small molecule antagonists of the progesterone receptor (PR) signaling pathway (AID 1346795; active means well fitted inhibition curve with a large enough effect in the signal ratio in the repeat runs, not every such curve was filed as active; the % refers to the signal ratio; further: potency means the concentration at half of the fitted maximal effect)
# Summary of the method: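 PR-UAS-bla HEK293T cells with beta-lactamase reporter under UAS control, in 2% charcoal-stripped FBS, treated with compounds plus 1 nM promegestone (R5020, final) for 16 hr at 37C. Read-out: FRET beta-lactamase substrate fluorescence after 2 hr at room temperature.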
# Sequence of Progesterone receptor (Homo sapiens) (P06401 whole entry, looked up): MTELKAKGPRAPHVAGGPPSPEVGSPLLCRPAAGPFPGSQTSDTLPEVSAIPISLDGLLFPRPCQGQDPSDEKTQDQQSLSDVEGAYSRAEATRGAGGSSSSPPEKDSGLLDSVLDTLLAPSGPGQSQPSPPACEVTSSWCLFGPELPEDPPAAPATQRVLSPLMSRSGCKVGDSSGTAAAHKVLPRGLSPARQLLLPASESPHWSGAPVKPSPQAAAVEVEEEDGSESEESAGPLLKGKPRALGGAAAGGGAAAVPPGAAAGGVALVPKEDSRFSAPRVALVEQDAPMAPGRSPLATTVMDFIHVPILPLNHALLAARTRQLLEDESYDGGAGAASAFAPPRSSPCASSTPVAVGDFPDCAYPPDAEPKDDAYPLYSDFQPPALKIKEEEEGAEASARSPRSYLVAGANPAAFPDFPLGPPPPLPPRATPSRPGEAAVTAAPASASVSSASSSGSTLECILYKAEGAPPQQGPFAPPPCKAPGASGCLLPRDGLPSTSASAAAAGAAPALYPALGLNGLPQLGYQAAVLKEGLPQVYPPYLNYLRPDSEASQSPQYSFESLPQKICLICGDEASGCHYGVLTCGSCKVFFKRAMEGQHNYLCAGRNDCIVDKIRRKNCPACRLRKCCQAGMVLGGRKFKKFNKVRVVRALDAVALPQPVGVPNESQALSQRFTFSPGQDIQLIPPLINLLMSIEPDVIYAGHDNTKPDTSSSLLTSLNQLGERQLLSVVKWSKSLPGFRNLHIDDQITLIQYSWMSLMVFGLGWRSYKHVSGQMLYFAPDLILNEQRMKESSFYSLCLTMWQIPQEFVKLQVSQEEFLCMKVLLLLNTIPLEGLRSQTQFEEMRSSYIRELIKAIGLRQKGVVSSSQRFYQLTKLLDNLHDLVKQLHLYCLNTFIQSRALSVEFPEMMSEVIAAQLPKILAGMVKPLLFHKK
# Sequence of Nuclear receptor subfamily 1 group I member 2 (Homo sapiens) (O75469 whole entry, looked up): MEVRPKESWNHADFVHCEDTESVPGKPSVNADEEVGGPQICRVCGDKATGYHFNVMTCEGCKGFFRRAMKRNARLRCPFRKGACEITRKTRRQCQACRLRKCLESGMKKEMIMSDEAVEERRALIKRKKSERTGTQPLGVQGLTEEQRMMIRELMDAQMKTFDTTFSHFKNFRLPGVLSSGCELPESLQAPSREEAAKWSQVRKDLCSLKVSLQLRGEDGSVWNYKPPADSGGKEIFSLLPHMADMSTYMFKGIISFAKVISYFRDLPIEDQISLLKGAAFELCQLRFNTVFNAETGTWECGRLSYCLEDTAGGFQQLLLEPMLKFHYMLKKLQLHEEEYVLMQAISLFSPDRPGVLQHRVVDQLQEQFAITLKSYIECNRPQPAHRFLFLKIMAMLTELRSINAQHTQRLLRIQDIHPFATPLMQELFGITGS
# Sequence of Thyrotropin-releasing hormone receptor (Homo sapiens) (P34981 whole entry, looked up): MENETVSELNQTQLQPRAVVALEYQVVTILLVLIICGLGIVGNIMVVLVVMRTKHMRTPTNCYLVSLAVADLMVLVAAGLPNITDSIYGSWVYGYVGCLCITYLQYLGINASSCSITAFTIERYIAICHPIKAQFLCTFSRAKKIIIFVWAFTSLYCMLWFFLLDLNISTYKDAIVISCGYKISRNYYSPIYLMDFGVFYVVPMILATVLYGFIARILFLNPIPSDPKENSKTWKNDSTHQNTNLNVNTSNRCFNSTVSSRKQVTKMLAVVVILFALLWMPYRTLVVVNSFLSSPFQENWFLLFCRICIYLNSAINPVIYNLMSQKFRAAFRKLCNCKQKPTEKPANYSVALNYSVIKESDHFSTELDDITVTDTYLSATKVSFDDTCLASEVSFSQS
Compound,Potency [1],Potency [2],Potency [3],Potency [4],Potency [5],outcome [6],Potency [7],Potency [8],Potency [9],Potency [10],Potency [11],Potency [12],Potency [13],Potency [14],Potency [15],Potency [16]
O=Cc1ccc(Cl)cc1Cl,inactive,inactive,inactive,inactive,inactive,inactive,inactive,inactive,inactive,inactive,inactive,inactive,,,,
CCC(C)(NC(=O)c1cc(Cl)c(C)c(Cl)c1)C(=O)CCl (centres undefined),,inactive,inactive,inactive,inactive,,inactive,inactive,61.5 µM (active),24.5 µM (active),,,inactive,,,
C=CC(=O)NCNC(=O)C=C,,inactive,,,inactive,inactive,inactive,inactive,inactive,,inactive,30.6 µM (active),inactive,inactive,inactive,
COP(=O)(OC)O/C(=C/Cl)c1cc(Cl)c(Cl)cc1Cl,inactive,,inactive,inactive,inactive,inactive,inactive,inactive,inactive,,inactive,72.4 µM (active),inactive,inactive,inactive,14.5 µM (active)
CCCC(Cn1cncn1)c1ccc(Cl)cc1Cl (centres undefined),inactive,inactive,,inactive,inactive,inactive,inactive,inactive,inactive,,inactive,24.3 µM (active),,,,
OC(c1ccc(Cl)cc1)(c1ccc(Cl)cc1)c1cccnc1,inactive,inactive,,inactive,,inactive,inactive,inactive,inactive,61.1 µM (active),inactive,61.1 µM (active),,,,17.2 µM (active)
C/C=C/C=O,,inactive,inactive,inactive,inactive,inactive,,,inactive,inactive,inactive,inactive,inactive,inactive,inactive,inactive
C=CC[C@]1(O)CC[C@H]2[C@@H]3CCC4=CC(=O)CCC4=C3C=C[C@@]21C,,,,inactive,inactive,,inactive,inactive,inactive,7.5 µM (active),,inactive,inactive,inactive,,
